This note sets out measurements from the supplement of paper PMC10338343.

The test system of the test is MIWI (PIWIL1) piRISC loaded with L1MC piRNA (30 nt). Kind of test: pre-steady-state target cleavage rate (min^-1); MIWI and MILI are mouse PIWI proteins and EfPiwi is from a freshwater sponge; tags in brackets are library labels; higher = faster piRNA-guided slicing of the target. To be noted: guide: L1MC piRNA 5'p-UAACUAAAUACUAUGCAAGCUGUAGGUCCU
The protocol:
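Cleave-'n-Seq: a library of target RNAs (target site embedded in constant flanks, ACAGCATTCCGCGTTAGTGATATCCG... 5' flank; DNA-blocked outside the site) at 0.1 nM was incubated with 1 nM active mouse MILI or MIWI piRISC (synthetic 5'-monophosphorylated piRNA guide) with or without 500 nM mouse GTSF1 at 33 °C for 1 min to 16 h. Uncleaved targets were sequenced and normalised to non-target controls, and the pooled three trials were fitted to a burst-and-steady-state model to give the pre-steady-state cleavage rate (min^-1; k3 is constrained to at most 1e-4). Sequence is the target site only; target names encode pairing extent (gX:gY) and contiguous / 1-mismatch / 2-mismatch / bulge geometry. Fits with R² ≤ 0 are excluded.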

[1] abbreviates: auxiliary factor: 500 nM mouse GTSF1.
Setting [2] is: auxiliary factor: none (no GTSF1).

± gives the standard deviation. In all, about 8,200 sequences were measured (“pre-steady-state target cleavage rate”: median about 0.024, highest 2% from about 1.3 on). The list comes from a sample in which the highest values are over-represented; it also holds similar and randomly drawn sequences.

As to UCCACCGACAGCUUGCAUAGUAUUUAGUUA, the “pre-steady-state target cleavage rate” value reads like this: under setting [1], 1.04 ± 0.043; under setting [2], 0.0616 ± 0.011. Taken in the same sequence, the figures for AGGACCUACAGGUUGCAAAGUAUUUAGUUA were 1.21 ± 0.045 and 0.0226 ± 0.0041. Turning to AGGACCUAGAGCUUGCAUAGUAAUUAGUUA, the “pre-steady-state target cleavage rate” value is, setting by setting: under setting [1], 0.747 ± 0.047; under setting [2], 0.0277 ± 0.0076. On to UCCUCCUACAGCGUGCAUAGUAUUUAGUUA, for which the “pre-steady-state target cleavage rate” value by setting is: under setting [1], 1.4 ± 0.042; under setting [2], 0.0379 ± 0.0072. The matching figures for UCCUGCAUCAGCUUGCAUAGUAUUUAGUUA: 1.2 ± 0.066 and 0.0666 ± 0.014. Take UCGACCAUGAGCUUGCAUAGUAUUUAGUAA: the “pre-steady-state target cleavage rate” value turned out to be 0.804 ± 0.049 under setting [1] and 0.0343 ± 0.0083 under setting [2]. Taken in the same sequence, the figures for UCGACCUACAGCAUGGAUAGUAUUUAGUUA were 1.59 ± 0.076 and 0.0294 ± 0.005. Taken in the same sequence, the figures for UCGACCUACAGCUUGCAUAGUAUAUUAGUUA were 1.25 ± 0.049 and 0.0248 ± 0.0063.

On to UCCUGCUAACAGCUUGCAUAGUAUUUAGUUA, for which the “pre-steady-state target cleavage rate” value is 0.617 ± 0.052 under setting [1] and 0.0487 ± 0.0083 under setting [2]. The matching figures for UCCUCCUACUGCUUGGAUAGUAUUUAGUUA: 1.21 ± 0.04 and 0.0517 ± 0.0073. Turning to UCCACCUACAGCUUCCAUAGAAUUUAGUUA, the “pre-steady-state target cleavage rate” value under setting [1] worked out at 0.0393 ± 0.015.

For the sequence UCCUGGAUCUGCUUGCAUUGUAUUUAGUUA, the “pre-steady-state target cleavage rate” value was determined as 0.228 ± 0.037 under setting [1] and 0.0147 ± 0.0049 under setting [2].

Consider UCCUGCUACAGCUUGCAUAGUUAUUACAAA, for which the “pre-steady-state target cleavage rate” value under setting [1] stood at 0.0101 ± 0.0052.

Turning to AGCUCCUACAGCUUGCAUAGUAUUUAGUAA, the “pre-steady-state target cleavage rate” value by setting is: under setting [1], 1.01 ± 0.069; under setting [2], 0.0506 ± 0.011. The matching figures for “UCCUGGAUCAGCUUGCAUAGUAUUUAGUUG [g2:g22:cont:t1G]”: 1.05 ± 0.12 and 0.0362 ± 0.0084.

As for UGGACCUACAGCUAGCAUAGUAUUUAGUAA, the “pre-steady-state target cleavage rate” value by setting is: under setting [1], 1.08 ± 0.065; under setting [2], 0.016 ± 0.0033. On to “AGGACCUACAGCUUGCAUAGUAUUUAGUUU [g2:g30:cont:t1U]”, for which the “pre-steady-state target cleavage rate” value reads like this: under setting [1], 1.64 ± 0.079; under setting [2], 0.165 ± 0.036. Taken in the same sequence, the figures for UGGAGCUACACCUUGCAUAGUAUUUAGUUA were 1.12 ± 0.051 and 0.0597 ± 0.0097. Taken in the same sequence, the figures for UCGACCAACAGCUAGCAUAGUAUUUAGUUA were 1.08 ± 0.046 and 0.0286 ± 0.0073. Turning to UGGACCUACAGCUUAGCAUAGUAUUUAGUUA, the “pre-steady-state target cleavage rate” value runs as follows: under setting [1], 1.45 ± 0.08; under setting [2], 0.0281 ± 0.0051. With UCCACCUACAGCUUGCAUAGUAUAAUCAAA, the “pre-steady-state target cleavage rate” value under setting [1] was 0.327 ± 0.056. Still for that read-out and setting: the same measure for UCGACCUACUCGUUGCAUAGUAUUUACAAA: 0.165 ± 0.025.

For the sequence UCGACCUACAGCUUGCAUAGUAUUGAGUUA, the “pre-steady-state target cleavage rate” value runs as follows: under setting [1], 0.499 ± 0.042; under setting [2], 0.0477 ± 0.0089. Taken in the same sequence, the figures for UCCACCUACUGCUUGCAUAGUAUUUAGAUA were 0.253 ± 0.043 and 0.0104 ± 0.0021. The matching figures for UCCACCUACAGCUUGCAUAGUAUUUAGGUA: 0.3 ± 0.054 and 0.00404 ± 0.0029. Turning to UCCACCUACAGCUUGCAUUGUAUUUACAAA, the “pre-steady-state target cleavage rate” value under setting [1] came to 0.112 ± 0.024.

Turning to AGGACCACAGCUUGCAUAGUAUUUAGUUA, the “pre-steady-state target cleavage rate” value reads like this: under setting [1], 1.29 ± 0.066; under setting [2], 0.0967 ± 0.019. The matching figures for UCCACCUACAGCUUAGCAUAGUAUUUAGUUA: 1.02 ± 0.03 and 0.0144 ± 0.0034. In the case of AGGUCCUACAGCUUGCUUAGUAUUUAGUUA, the “pre-steady-state target cleavage rate” value runs as follows: under setting [1], 1.54 ± 0.069; under setting [2], 0.0542 ± 0.011. Turning to UCCUGCUACAGCUUGCCUAGUAUUUAGUUA, the “pre-steady-state target cleavage rate” value stood at 0.886 ± 0.057 under setting [1] and 0.0207 ± 0.0037 under setting [2]. UCCUGGAACAGCUACCAUAGUAUUUAGUAA: under setting [1], the “pre-steady-state target cleavage rate” value was 0.0979 ± 0.017. Regarding UCCUGGAUCACGUUGCAUAGUAUUUAGUAA, the “pre-steady-state target cleavage rate” value under setting [1] turned out to be 0.0198 ± 0.0044. For the sequence AGGCCCUACAGCUUGCAUAGUAUUUAGUUA, the “pre-steady-state target cleavage rate” value reads like this: under setting [1], 1.15 ± 0.058; under setting [2], 0.115 ± 0.018. Taken in the same sequence, the figures for UCGAGCAACAGCUUGCAUAGUAUUUAGUUA were 1.29 ± 0.044 and 0.076 ± 0.013. Taken in the same sequence, the figures for AGGAGCUACAGCAUGCAUAGUAUUUAGUUA were 1.37 ± 0.058 and 0.0574 ± 0.01. UCCACCAACAGCUUCCAUAGUAUUUAGUUA: the “pre-steady-state target cleavage rate” value by setting is: under setting [1], 0.0426 ± 0.015; under setting [2], 0.00399 ± 0.0017. The matching figures for UCCUGCUUCAGCUUGGAUAGUAUUUAGUUA: 1.18 ± 0.078 and 0.049 ± 0.0081. Taken in the same sequence, the figures for UCCUGCUUGUGCUUGCAUAGUAUUUAGUAA were 0.133 ± 0.019 and 0.0144 ± 0.0036. Taken in the same sequence, the figures for UGGACCUACAGCUUGCAAAGUAUAUAGUUA were 0.895 ± 0.057 and 0.0204 ± 0.0062. Consider UCCUCCUAACAGCUUGCAUAGUAUUUAGUUA, for which the “pre-steady-state target cleavage rate” value is 0.591 ± 0.025 under setting [1] and 0.0508 ± 0.0092 under setting [2]. The matching figures for UCCUGGAACAGCUUGCACAGUAUUUAGUUA: 1.01 ± 0.035 and 0.0853 ± 0.018. Taken in the same sequence, the figures for UCCUCCUACAGUUGCAUAGUAUUUAGUUA were 0.742 ± 0.046 and 0.00376 ± 0.0017. Consider AGGACCUACAGCAUGCAUAGUAUUUAGAAA, for which the “pre-steady-state target cleavage rate” value under setting [1] was 0.577 ± 0.059 and the “pre-steady-state target cleavage rate” value under setting [2] worked out at 0.00715 ± 0.0031.

As to UCGACCUACAGCUUGCAGAGUAUUUAGUUA, the “pre-steady-state target cleavage rate” value was found to be 1.05 ± 0.066 under setting [1] and 0.0315 ± 0.0073 under setting [2].

For the sequence UCCUGGAUGUGCUUGCAAAGUAUUUUGUUA, the “pre-steady-state target cleavage rate” value is, setting by setting: under setting [1], 0.0495 ± 0.008; under setting [2], 0.0109 ± 0.0032. In the case of UCCUGGAACAGCUUGCAUAAGUAUUUAGUUA, under setting [1], the “pre-steady-state target cleavage rate” value turned out to be 0.00489 ± 0.0033. Regarding UCCUGGUACAGCUUGCAUAGUGAUUUAGUUA, the “pre-steady-state target cleavage rate” value under setting [1] stood at 0.0476 ± 0.011 and the “pre-steady-state target cleavage rate” value under setting [2] turned out to be 0.00639 ± 0.0029. With UGCUCCUACAGCUUGCAUAGUAUUUAGAAA, the “pre-steady-state target cleavage rate” value was determined as 0.429 ± 0.033 under setting [1] and 0.00714 ± 0.0022 under setting [2]. On to AGGACCUACAGCUUGCAAUGUAUUUACAAA, for which the “pre-steady-state target cleavage rate” value under setting [1] came to 0.0775 ± 0.019. Turning to AGGAUCUACAGCUUGCAUAGUAUUUAGUUA, the “pre-steady-state target cleavage rate” value reads like this: under setting [1], 1.7 ± 0.059; under setting [2], 0.105 ± 0.017. Turning to UCCUGGAUGUGCUUGCUUAGUAUUUAGUAA, the “pre-steady-state target cleavage rate” value was determined as 0.0383 ± 0.008 under setting [1] and 0.0104 ± 0.0033 under setting [2]. As for AGGACCUUACAGCUUGCAUAGUAUUUAGUUA, the “pre-steady-state target cleavage rate” value is, setting by setting: under setting [1], 1.33 ± 0.06; under setting [2], 0.0925 ± 0.016. The matching figures for UCCUGGUACUGCUUGCAAAGUAUUUAGUUA: 0.46 ± 0.036 and 0.0221 ± 0.0052. Taken in the same sequence, the figures for UCGACCUACAGUUGCAUAGUAUUUAGUUA were 0.955 ± 0.065 and 0.00747 ± 0.0023. The matching figures for UGGACCUGCAGCUUGCAUAGUAUUUAGUUA: 1.57 ± 0.099 and 0.0683 ± 0.013. Turning to UGGACCUACAGCUUGCAUAGUAUUUCAGUUA, the “pre-steady-state target cleavage rate” value is, setting by setting: under setting [1], 0.468 ± 0.06; under setting [2], 0.0318 ± 0.0065. For the sequence AGGACCUACAGCUUGCAUAGUAUAAAGAAA, the “pre-steady-state target cleavage rate” value under setting [1] came to 0.434 ± 0.077. Consider UCGAACUACAGCUUGCAUAGUAUUUAGUUA, for which the “pre-steady-state target cleavage rate” value by setting is: under setting [1], 1.39 ± 0.049; under setting [2], 0.0698 ± 0.011. For the sequence UCCUGCUACAGCUUGCGUAGUAUUUAGUUA, the “pre-steady-state target cleavage rate” value was found to be 0.806 ± 0.044 under setting [1] and 0.0172 ± 0.0034 under setting [2]. The matching figures for UCCUGGAUCAGCUAGCAUAGUAUUUAGAUA: 0.226 ± 0.026 and 0.00546 ± 0.0022. Taken in the same sequence, the figures for UGGACCUAGCAGCUUGCAUAGUAUUUAGUUA were 1.59 ± 0.13 and 0.0734 ± 0.014.
